Cruzain noTriton: qHTS Assay for Promiscuous and Specific Inhibitors of Cruzain (without detergent); Potency, µM, actives largely listed as inhibitors; AID 1476, 2009; Cruzipain (Trypanosoma cruzi), P25779; purified cruzain, Z-FR-AMC fluorescence, no detergent; actives 2.3% (n = 200,000); further: nearly all actives have a fitted effect of over 40% in size
Target sequence (P25779 123-467 limits assumed): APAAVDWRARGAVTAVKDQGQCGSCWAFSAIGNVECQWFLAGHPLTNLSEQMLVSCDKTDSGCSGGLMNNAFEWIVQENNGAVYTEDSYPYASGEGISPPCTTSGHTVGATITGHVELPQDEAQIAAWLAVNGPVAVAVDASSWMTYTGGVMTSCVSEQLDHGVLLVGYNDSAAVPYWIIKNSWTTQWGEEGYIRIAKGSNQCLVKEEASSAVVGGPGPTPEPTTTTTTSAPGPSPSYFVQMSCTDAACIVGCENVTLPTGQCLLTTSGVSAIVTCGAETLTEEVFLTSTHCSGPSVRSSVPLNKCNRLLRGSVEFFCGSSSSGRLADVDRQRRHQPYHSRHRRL
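Purified cruzain at 1.5 nM, pre-incubated 15 min with compound at room temperature in 100 mM sodium acetate pH 5.5, 5 mM DTT, 0.00005% Triton X-100. Reaction started with 2 uM Z-FR-AMC; AMC fluorescence increase over 60 s gives rate.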
Cruzain inh Det: qHTS Assay for Promiscuous and Specific Inhibitors of Cruzain (with detergent) | Cruzipain (Trypanosoma cruzi), P25779 | purified cruzain, Z-FR-AMC fluorescence, 0.01% Triton | Potency, µM, most hits filed as inhibitors | actives 0.43% (n = 200,000) | AID 1478, 2009; further: nearly all actives have a fitted effect of over 40% in size
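Steps: dispense cruzain (1.5 nM final) in acetate buffer pH 5.5 with DTT and 0.01% Triton X-100; pin-transfer compounds; incubate 15 min RT; add Z-FR-AMC (2 uM final); read fluorescence every 30 s, using the 60 s intensity change.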
Large screens that a line does not name were inactive. Rows were chosen to be rich in hits. Some 2.5% of all compounds tested hit in one or more screens of this group. The call rests on the fitted dose curve; in most records, active means well fitted curve in the direction sought with a large enough effect; inconclusive means small, poorly fitted or top-dose-only effect, or another doubt; inactive means no such curve, though single readings can be large; an effect the other way counts as inactive or inconclusive.

Cn1nnnc1Sc1ncnc2scc(-c3ccccc3)c12	Cruzain noTriton 16µM
Nc1nc(Cl)cc(NCCO)n1	none
CC(/C=N\N1CCN(c2ccc(Cl)cc2)CC1)=C\c1ccccc1	Cruzain noTriton 7.9µM
Cc1cccc(-c2nnn3c2nc(NCc2ccccc2)c2ccccc23)c1	none
CCc1ccccc1Nc1cc(C(=O)NC(C)c2ccccc2)c2ccccc2n1 (configuration not stated)	none
Cc1cc2cc(CNC(=O)c3cc4ccccc4o3)ccc2n1C	Cruzain noTriton 25µM
N/N=C1/c2ccccc2N[C@H]1OC(=O)Nc1cccc(Cl)c1	none
CCOc1ccc(-c2nnc(SCC(=O)NCc3ccc(Cl)cc3)o2)cc1	Cruzain noTriton 20µM, Cruzain inh Det 25.1µM
COc1cccc(C(=O)N(Cc2ccc(N(C)C)cc2)Cc2ccco2)c1	none
C=CC[C@](C)(O)c1ccccc1	none
COc1ccccc1C(=O)NCCc1nc2ccccc2n1C	Cruzain noTriton 10µM, Cruzain inh Det inconclusive
COC(=O)c1ccccc1NC(=O)Cn1c(=O)n(CCCC(=O)NCCc2ccc(OC)c(OC)c2)c(=O)c2ccccc21	none
CCn1nc(C)c(NC(=O)/C=C/c2ccc(OC)c(COc3ccc(Cl)cc3Br)c2)c1C	none
COC(=O)c1c(NS(=O)(=O)c2ccc3ccccc3c2)sc2c1CCCC2	Cruzain noTriton inconclusive
O=C1C(=O)N(C2CCN(S(=O)(=O)c3ccccc3)CC2)CCN1Cc1ccccc1	none
N#Cc1nc(Cc2cccc3ccccc23)oc1N1CCOCC1	none
CSc1ccc(C(=O)Nc2ccc(-c3nc4ccccc4s3)c(O)c2)cc1	none
CC(/C=N\Nc1nnc2c(n1)[nH]c1c(C)cccc12)=C\c1ccco1	Cruzain noTriton 4µM
Cc1ccc(OCc2ccc(C(=O)Nc3nccs3)o2)cc1C	none
Cc1csc(NC(=O)/C=C/c2ccc3c(c2)OCO3)n1	none
COc1ccccc1OCCn1c(NC(=O)c2ccccc2Cl)nc2ccccc21	Cruzain noTriton 20µM
CCOc1ccc(C2=C(C=C(C#N)C#N)C(c3ccccc3)c3ccccc3O2)cc1 (configuration not stated)	Cruzain noTriton 10µM
COC(=O)C1(C(=O)OC)CC2=C[C@H](CC2=O)Cc2ccccc2[C@@H]1C[N+](=O)[O-]	none
O=C1S/C(=C\c2ccccc2)C(=O)N1CC(O)Cn1c2ccccc2c2ccccc21 (configuration not stated)	Cruzain noTriton 32µM
O=C(NCc1cccs1)c1nn(-c2ccccc2F)nc1CO	none
O=C(N/N=C/c1cn(-c2ccccc2)nc1-c1ccccc1)c1ccco1	none
COc1ccc(Nc2nc(-c3sc(N)nc3C)cs2)cc1	Cruzain noTriton 15.8µM, Cruzain inh Det 15.8µM
COc1ccc(/C=N/NC(=O)c2nc(Cl)c(Cl)c(N)c2Cl)cc1COc1ccccc1F	none
COc1ccc(C)cc1NC(=O)c1ccc(N(C)S(C)(=O)=O)cc1	none
COc1ccc(Cn2nnnc2C(c2cccs2)N2CCN(c3ccccc3)CC2)cc1 (configuration not stated)	none
CCc1ccc(N2C(=O)NC(=O)/C(=C\c3cccn3CCOc3ccc(C(C)C)cc3)C2=O)cc1	Cruzain noTriton 10µM
CCCC1=C/C(=C/c2ccc(-c3ccccc3OC)o2)C(=O)O1	Cruzain noTriton inconclusive
Cc1ccc(CNS(=O)(=O)c2ccc3[nH]c4c(c3c2)CCCCC4)cc1	none
Cn1cccc1-c1cc2n(n1)CCC(=O)N2CC(=O)Nc1ccc(F)cc1Cl	none
N#Cc1c(OCC(=O)c2ccccc2)nc2c(c1-c1ccco1)CCc1ccccc1-2	Cruzain noTriton 7.94µM, Cruzain inh Det 14.1µM
COc1ccc(Cl)cc1NC(=O)c1c(NCc2cccs2)sc2c1CCCC2	none
O=C1CC(c2nc3ccccc3n2CCCCOc2ccccc2)CN1c1ccccc1Cl (configuration not stated)	Cruzain noTriton inconclusive
Cc1ccc(C(=O)NCCSc2c(C)[nH]c3ccccc23)cc1[N+](=O)[O-]	none
CC=C(Cl)Cl	none
O=C(NCc1ccc(-c2nc3ccccc3s2)cc1)c1cc2ccccc2o1	Cruzain noTriton 13µM
O=C(Cn1c(=O)n(CCc2c[nH]c3ccccc23)c(=O)c2cccnc21)Nc1ccccc1F	Cruzain noTriton inconclusive
FC(F)(F)c1ccccc1-c1cncnc1NCCN1CCOCC1	none
Cc1cc(-c2csc(NC(=O)c3cc4ccccc4o3)n2)c(C)n1C	Cruzain noTriton 16µM
Cc1cccc(NC(=O)Cn2c(=O)n(CCc3c[nH]c4ccccc34)c(=O)c3cccnc32)c1	Cruzain noTriton 25.1µM
Cc1nn2cc(-c3ccc(Cl)cc3)nc2s1	Cruzain noTriton inconclusive
CCOC(=O)c1c(C)[nH]c(C)c1S(=O)(=O)N1CCC(C(=O)Nc2ccc(F)cc2F)CC1	none
Cc1ccc(NC(=O)/C(=C\c2ccc([N+](=O)[O-])cc2)NC(=O)c2ccccc2)cc1	none
Cc1csc(NC(=O)CSc2nnc(NC(=O)COc3ccc(Cl)cc3)s2)n1	Cruzain noTriton 5µM
COc1ccc(S(=O)(=O)N(CCc2ccccc2)CC(=O)NCc2ccc(C)cc2)cc1	none
CCn1c(-c2nonc2NC(=O)c2ccccc2)nc2ccccc21	none
O=C(NCc1ccc(Cl)cc1)c1cc2ccccc2o1	none
NC(Cc1cc(I)c(Oc2cc(I)c(O)c(I)c2)c(I)c1)C(=O)O (configuration not stated)	none
COc1cccc(NC(=O)/C(C#N)=C/c2c(C)n(Cc3ccc(Cl)cc3)c3ccccc23)c1	Cruzain noTriton 6.31µM
CCCC(=O)NCCc1c2n(c3ccc(OC)cc13)Cc1ccccc1-2	none
CCOc1ccccc1NC(=O)Cn1c(=O)n(Cc2ccccc2)c(=O)c2c(C)c(C)sc21	none
COc1ccc(N2CCC(CNS(=O)(=O)c3cccc(C(F)(F)F)c3)C2)cc1 (configuration not stated)	Cruzain noTriton 25.1µM
COc1ccc(C2CC(=O)N3CN(C4CCCCC4)CSC3=C2C#N)c(OC)c1 (configuration not stated)	Cruzain inh Det 25µM
O=c1cc2nc(-c3ccccc3F)nc(SCc3ccc(Br)cc3)n2[nH]1	none
O=C(NCc1ccc(-c2nc3ccccc3s2)cc1)c1ccc(Br)o1	Cruzain noTriton inconclusive
O=C(c1cc2sccc2n1Cc1ccccc1)N1CCc2ccccc21	Cruzain noTriton inconclusive
CCOC(=O)CNc1ncnc2c1nnn2C	none
O=C(O)COCC(=O)Nc1ccc2c(c1)CCC2	none
CC1=NCC[N@@+]1(CCc1ccccc1)Cc1ccccc1	none
CCCSc1nc2c(c(=O)[nH]c(=O)n2C)n1Cc1ccc(C)cc1	none
COc1cc(C2C(C#N)=C(N)Oc3c2ccc2ccccc32)ccc1OCC(=O)Nc1ccccc1C (configuration not stated)	Cruzain noTriton 12.6µM
CCCCCCC(=O)Nc1nc(C)c(-c2csc(Nc3cc(OC)ccc3OC)n2)s1	Cruzain noTriton 10µM
CCN1CC=C2C(C#N)=C(N)C(C#N)(C#N)[C@H](c3cccc(OC)c3OC)[C@H]2C1	none
CC(=O)c1c(N2CCN(Cc3ccccc3)CC2)[nH]c(-c2ccccc2)nc1=S	Cruzain noTriton 10µM
CCOc1ccc(-n2c(=O)c3c(C)c(C)sc3n(CC(=O)c3ccccc3)c2=O)cc1	none
CCOC(=O)Cc1cc(=O)n(-c2nc3ccccc3s2)[nH]1	Cruzain noTriton inconclusive, Cruzain inh Det 17.8µM
